# Reference: ChEMBL document CHEMBL4513216, “Probing the Open Global Health Chemical Diversity Library for Multistage-Active Starting Points for Next-Generation Antimalarials” (ACS Infect Dis, 2020)
# Screen size: about 69,000 compounds; about 8,600 (12%) showed an effect of 50% or more. The list comes from a sample in which strong results are over-represented; it also holds similar structures and randomly drawn compounds.
# System: Plasmodium berghei
# Assay: Screen against P. berghei liver stage (PbLuc), transformed with Luciferase, at 10uM
# Format: functional, HepG2
# Details: tested at 10 uM
row,SMILES,INHIBITION
1,COc1ccc(-c2noc(CN3CCCC3Cn3cccn3)n2)cc1 (stereo not given),29.7%
2,Cc1c(Cl)cccc1NCc1nc2n(n1)CCCCC2,26.7%
3,O=C(c1ccc2cc[nH]c2c1)N1CCCN(Cc2cscn2)CC1,13.6%
4,OCC1CCN(C[C@@H]2CN(C3Cc4ccccc4C3)C[C@@H]2CO)CC1,48.5%
5,Cc1cc(C)n(-c2ccc(CNCc3ccc(OC(C)C)cc3)cn2)n1,53.5%
6,CS(=O)(=O)c1cnc(C2CCCC2)nc1C1CCCNC1 (stereo not given),16.5%
7,CN(Cc1ccc(C#N)cc1)C(=O)c1ccnc(OC2CCC2)c1,51.4%
8,O=C(COc1cccc(F)c1)N1C[C@H](CO)C[C@H](CN2CCCC2)C1,10.42%
9,Cc1ccc2c(n1)N(C)CCN(C(=O)NC(C)C)C2,23.6%
10,Cc1cnc(N2CC[C@@H]3O[C@H](COCc4ccccn4)CC[C@@H]32)nc1,5.44%
11,Cc1csc(N2CCN(C(=O)Cc3cccs3)CC2)n1,28.8%
12,CCCc1nc(CN(CC)C(=O)c2ccc(S(C)(=O)=O)cc2)no1,19.8%
13,CN(C)Cc1cn2c(n1)CN(C1CCOC1)CC2 (stereo not given),-4.32%
14,CO[C@@H]1CC[C@@H](N(C)C(=O)c2cn3cc(C)ccc3n2)[C@H]1O,-2.65%
15,Cc1ccc(-c2ccc(C3CNCCO3)nc2)cc1 (stereo not given),91.6%
16,CCOc1cccc(CNC(=O)c2cnn(CC)c2C(F)(F)F)c1,-15.3%
17,COC(=O)c1cccc(CNC(=O)NCCC(F)(F)F)c1,41.4%
18,CN(CC(=O)N1CCCCC1c1nccs1)C1CC1 (stereo not given),13.6%
19,Cc1ccc2nnc(C(=O)NCCCn3cccn3)nc2c1,26.8%
20,CC(=O)N1CCC(NCc2cccnc2N(C)Cc2ccccc2)CC1,6.31%
21,O=C(c1cc(F)cc2[nH]cnc12)N1CCCCC1Cn1cccn1 (stereo not given),77.4%
22,Cc1ccccc1N1CC(C)N(C(=O)CCn2cccn2)CC1=O (stereo not given),64.5%
23,O=C(NCCc1ccccn1)Nc1cc(C(F)(F)F)c[nH]c1=O,1.62%
24,c1cncc(OC[C@@H]2CCC[C@@]23CNCCO3)c1,-2.27%

row,SMILES,INHIBITION
1,Cn1cc(-c2nc(CN3CCCCC3Cn3cncn3)cs2)cn1 (stereo not given),-91.6%
2,Cc1noc(C)c1S(=O)(=O)NC(=O)COc1ccc2c(c1)CCC2,45.3%
3,CC(=O)NCCNC(=O)c1cccc(Cn2nc(C)cc2C)c1,-18.9%
4,O=C(NC1CCCOc2cc(Cl)ccc21)c1ccc(=O)[nH]n1 (stereo not given),-10.9%
5,CN1N=C(C(=O)N2CCCC(CCc3c(F)cccc3F)C2)CCC1=O (stereo not given),0.139%
6,Cc1ccc(C2COCCN2C(=O)c2cccc(N(C)C)c2)o1 (stereo not given),32.9%
7,Cc1ccc(CN(Cc2ncc[nH]2)C2CC(C)(C)NC(C)(C)C2)o1,91.6%
8,O=C([C@@H]1CSCN1)N1CCC2(CC1)CNCc1ccccc12,27.5%
9,CN(C)c1ncc2c(n1)C1(CCN(CC3CC3)C1)COC2 (stereo not given),46.8%
10,CCC(C)(C)n1nnnc1C(c1cccs1)N1CCCCC1 (stereo not given),21.7%
11,Cc1ccc(Cc2cnc(C3CCNCC3)cn2)cc1,13.5%
12,Cc1cnc(CNC(=O)C2CCOc3ccccc3C2)cn1 (stereo not given),-3.83%
13,O=C(Nc1cc(Cl)ccc1N1CCCCC1)c1ccccn1,56.3%
14,CN(C)Cc1cnc(C2CCN(C(=O)c3cccc(Cl)c3)C2)[nH]1 (stereo not given),12.375%
15,Cc1ccc(S(=O)(=O)NC(=O)CCC2CCCO2)cc1 (stereo not given),-7.35%
16,O=S(=O)(NCc1ccccc1)Nc1ccc(-n2cncn2)cc1,35%
17,CCN(CC)C(=O)[C@@H]1C[C@H](NC(=O)c2ccn(C(C)(C)C)c2)CN1C,21.7%
18,O=C(c1ncccn1)N1C[C@H]2CCC[C@@]2(COCC2CCOCC2)C1,0%
19,CCCc1nc(N2CC[C@@H](c3ccc4ccccc4c3)[C@H](O)C2)no1,36.7%
20,Cc1c(I)cccc1C(=O)NCC1(CO)CC1,-4.86%
21,CCCN1CCC(CC(=O)N[C@H](C(=O)O)c2cccc(F)c2F)CC1,53%
22,CNC(=O)NCC1CCC2(CCN(c3ncccn3)CC2)CO1 (stereo not given),15.8%
23,Cc1ncc(-c2ccccn2)c(CCNC(=O)CCC2CCCO2)n1 (stereo not given),28.5%
24,Cc1ccc2[nH]c(CN3CC[C@@H](N4CCN(C)CC4)[C@H](O)C3)c(C)c2c1,34%

row,SMILES,INHIBITION
1,CN(Cc1ccco1)[C@@H]1CN(Cc2cccnc2)[C@@H]2CCCO[C@H]12,55.5%
2,CNC(=O)[C@@H]1[C@@H](OC(=O)Nc2ccccc2)C(=O)N(C)C12CCNCC2,35.8%
3,CN(CCc1ccccn1)C(=O)c1cccs1,50.8%
4,O=C(c1ccccn1)N1CCc2c(nc(-c3ccncc3)[nH]c2=O)C1,-12.1%
5,Cc1ccc(N2CCC(CCN3CCCC3=O)CC2)nn1,27.7%
6,CNC(=O)CN1CC[C@H]2CN(C(=O)c3ccc(C)cc3)C[C@H]2C1,-99.2%
7,Cc1nc(CN2CCC(O)(c3ccccc3F)CC2)c2ccccn12,23.9%
8,Cc1nc(CN2C(=O)C[C@@H]3[C@@H]2CCN3CC2CCOCC2)cs1,-5.08%
9,Oc1nc(N2CCCC2)nc2nccc(-c3ccccn3)c12,-13%
10,CC(C)Nc1cc(N2CCC(n3cc(C4CC4)nn3)CC2)ncn1,24.7%
11,CN(CC(=O)N(C)C(c1ccc(Cl)cc1)c1cccnc1)C1CC1 (stereo not given),3.19%
12,c1ccc(COCC2CN(Cc3ccsc3)Cc3nccn3C2)nc1 (stereo not given),76.5%
13,Cc1cc(NCC2CCCCC2)n2ncnc2n1,9.8%
14,CN(C)S(=O)(=O)N1CCC2(COCc3cnc(-c4ccccc4)nc32)C1 (stereo not given),29.7%
15,COc1cccc(C(=O)NC(CC(=O)O)c2cccs2)c1OC (stereo not given),-7.31%
16,CC(C)c1ncc(CN2CCOC(C(=O)Nc3ccccc3)C2)cn1 (stereo not given),6.32%
17,CCC(=O)Nc1ccc2c(c1)CN(C(=O)c1ccco1)CC2,-46.6%
18,COc1cc(CNCc2c(C)nn(C)c2N(C)C)ccc1OCCO,21.6%
19,CCc1cnc(N)nc1NCCCN1CCCCC1CO (stereo not given),6.94%
20,O=C(NC[C@]12COC[C@H]1CN(Cc1cccs1)C2)c1ccsc1,20.5%
21,c1ccc(OCc2nnn3c2CN(c2ncccn2)CCC3)nc1,57.1%
22,O=C(NCCNc1ccccn1)N1CCC(O)CC1,7.585%
23,COc1c(CNC2CCSc3ccc(F)cc32)c(C)nn1C (stereo not given),75.2%
24,O=C(c1ccnn1COc1ccc(Cl)cc1)N1CCSCC1,33.4%

row,SMILES,INHIBITION
1,COc1cccc(N2CCN(CCC(=O)NC3CCCC3)CC2)c1,24.5%
2,CCC1(CC)Cc2ccccc2-c2nc(NCCCO)[nH]c(=O)c21,62.3%
3,c1csc(CN2CCc3nnc(COc4cncnc4)n3CC2)c1,20.5%
4,CCc1ccc(CN2CCCCC2c2n[nH]cc2-c2cc(C)no2)cc1 (stereo not given),66.6%
5,Cc1ccsc1CN1CCC(n2cc(C(O)c3ccccc3)nn2)CC1 (stereo not given),72.1%
6,CN(C)C(=O)C1CN(Cc2ccccc2)CCN(S(C)(=O)=O)C1 (stereo not given),32.4%
7,CCNC(=O)[C@@H]1C[C@@H](NC(=O)c2ccc(C#N)cc2)CN1CCCSC,-14.3%
8,CC(=O)c1cccc(OCCCC(=O)N(C)Cc2cccc(O)c2)c1,23.5%
9,COc1ccc2c(C(=O)N(C)C)cc(-c3cnc(N)nc3)nc2c1,15.7%
10,COCC(=O)N1CCCCC1c1ccnc(Nc2ncc(C)s2)n1 (stereo not given),48.4%
11,CNc1cncc(C2CCCN2C(=O)c2ccc3oc(C)cc3c2)n1 (stereo not given),6.81%
12,CS(=O)(=O)N1CCC2(CC1)c1ccccc1[C@@H](N1CCSCC1)[C@@H]2O,24.4%
13,CC(=O)NCCc1ccc(S(=O)(=O)Nc2ccc(C)cc2F)s1,-44.2%
14,COCCOCC(=O)NC1CCN(c2ccccn2)CC1,51.3%
15,CCCn1cc(NC(=O)c2ccc(S(=O)(=O)CC)cc2)ccc1=O,60.3%
16,CS(=O)(=O)N1C[C@H]2CC[C@@H](C1)N(Cc1cscn1)C2=O,13.5%
17,CCc1nc2c(c(C)c(C)n2Cc2cccnc2)c(N)c1C,29.1%
18,CC[C@H]1N(CC2CCOCC2)CCC[C@]12CCC(=O)N2,27.5%
19,CCN(CC)CCNC(=O)CCc1c(C)nn(-c2ccccc2Cl)c1C,48%
20,CCOc1ccc(C(=O)N(Cc2cnn(C)c2)C(C)C)cc1OCC,27.8%
21,NCCc1cccc(CN2CCN(c3cccc(Cl)c3)C(=O)C2)c1,50.5%
22,O=C(C1CCOCC1)N1C[C@@H]2CN(Cc3ccsc3)CCO[C@@H]2C1,22.9%
23,CC(C)c1cc(C(=O)N2CCc3nc(C4CCCN4)ncc3C2)cs1 (stereo not given),28%
